In ChEMBL document CHEMBL3988442, “University of Dundee, Small-Polar-MMV Screening Library” (2021) one finds Percent Effect data, which are given here for eight molecules.

Common to all, as to parameters: scale not given: direction of the effect not stated beside the values
The target in assay [1] is Protein translocase subunit SecA (Escherichia coli (strain K12)) (UniProt P10408). Kind of assay: Assay to Identify E. coli SecA ATPase Inhibitors. Format: functional. To be noted: 30 µM.
Assay [2] deals with T1, Ubiquitin-activating enzyme e1, putative (Leishmania donovani (strain BPK282A1)) (UniProt E9BSI1).
T1 sequence (whole entry): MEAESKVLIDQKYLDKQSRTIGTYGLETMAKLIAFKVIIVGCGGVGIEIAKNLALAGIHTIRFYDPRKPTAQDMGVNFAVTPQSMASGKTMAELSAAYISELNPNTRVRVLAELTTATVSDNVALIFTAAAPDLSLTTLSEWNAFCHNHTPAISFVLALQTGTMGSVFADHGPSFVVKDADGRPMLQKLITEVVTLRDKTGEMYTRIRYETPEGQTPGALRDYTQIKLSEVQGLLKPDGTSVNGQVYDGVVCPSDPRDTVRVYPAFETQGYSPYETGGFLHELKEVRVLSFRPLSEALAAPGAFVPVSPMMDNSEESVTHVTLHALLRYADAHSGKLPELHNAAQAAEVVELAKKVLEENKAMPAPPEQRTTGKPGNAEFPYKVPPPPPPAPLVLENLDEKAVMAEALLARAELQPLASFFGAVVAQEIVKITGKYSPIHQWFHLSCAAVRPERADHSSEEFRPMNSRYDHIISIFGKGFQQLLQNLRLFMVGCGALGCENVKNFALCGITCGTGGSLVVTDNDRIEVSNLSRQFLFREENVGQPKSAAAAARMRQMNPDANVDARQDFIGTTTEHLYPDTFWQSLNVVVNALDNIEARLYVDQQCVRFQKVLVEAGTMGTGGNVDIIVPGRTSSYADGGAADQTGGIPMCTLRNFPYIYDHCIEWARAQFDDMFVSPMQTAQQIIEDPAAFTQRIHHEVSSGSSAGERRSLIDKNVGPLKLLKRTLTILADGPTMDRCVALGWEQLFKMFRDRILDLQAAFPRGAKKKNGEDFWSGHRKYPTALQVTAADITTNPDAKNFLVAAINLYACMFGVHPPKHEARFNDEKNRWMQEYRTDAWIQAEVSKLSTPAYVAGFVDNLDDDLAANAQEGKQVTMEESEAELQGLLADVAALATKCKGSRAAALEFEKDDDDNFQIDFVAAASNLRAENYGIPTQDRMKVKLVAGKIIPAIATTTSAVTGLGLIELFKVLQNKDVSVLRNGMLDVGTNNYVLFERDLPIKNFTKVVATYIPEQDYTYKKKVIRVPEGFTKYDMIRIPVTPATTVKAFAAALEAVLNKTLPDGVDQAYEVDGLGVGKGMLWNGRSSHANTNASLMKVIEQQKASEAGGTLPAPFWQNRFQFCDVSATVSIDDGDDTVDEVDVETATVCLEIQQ
Kind of assay: Leishmania donovani Ubiquitin Activating Enzyme (LdE1). It counts as functional. The conditions noted are these: 30 µM.

Assay [3] deals with AMP-activated protein kinase, AMPK (Homo sapiens) (UniProt P54646+O43741+P54619+Q9UGJ0+Q9Y478+Q13131+Q9UGI9). Kind of assay: AMP-dependent Kinase enzyme assay. An in vitro enzyme assay that detects ADP turnover that is directly proportional to AMPK activity. This uses naive AMPK that is activated during the assay with MK-8722. Format: functional. To be noted: 30 µM.
The target in assay [4] is Sialic acid-binding Ig-like lectin 9 (Homo sapiens) (UniProt Q9Y336). Description: Hs-Siglec9 ALPHAscreen SOP 20170721. To be noted: 10 µM.
Sialic acid-binding Ig-like lectin 9 (Homo sapiens), sequence (Q9Y336 whole entry): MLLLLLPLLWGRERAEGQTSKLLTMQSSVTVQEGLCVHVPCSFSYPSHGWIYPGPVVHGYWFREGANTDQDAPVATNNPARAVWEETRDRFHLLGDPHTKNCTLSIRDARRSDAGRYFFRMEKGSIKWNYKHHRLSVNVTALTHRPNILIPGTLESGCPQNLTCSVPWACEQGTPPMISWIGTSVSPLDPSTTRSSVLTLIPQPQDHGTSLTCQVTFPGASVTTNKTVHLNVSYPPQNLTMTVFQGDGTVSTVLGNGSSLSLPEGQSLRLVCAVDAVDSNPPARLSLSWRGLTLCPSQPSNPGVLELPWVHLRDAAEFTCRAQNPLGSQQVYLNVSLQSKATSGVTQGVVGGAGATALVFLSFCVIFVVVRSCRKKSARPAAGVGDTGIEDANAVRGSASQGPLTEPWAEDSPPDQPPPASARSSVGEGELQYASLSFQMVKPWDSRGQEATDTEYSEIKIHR
The subject of assay [5] is Trypanosoma cruzi. Description: Trypanosoma cruzi phosphomannomutase and mannose-1-phosphate guanylyltransferase assay. To be noted: 10 µM. Format: functional.
The target in assay [6] is T2, Arginase-2, mitochondrial (Homo sapiens) (UniProt P78540).
T2 sequence (whole entry): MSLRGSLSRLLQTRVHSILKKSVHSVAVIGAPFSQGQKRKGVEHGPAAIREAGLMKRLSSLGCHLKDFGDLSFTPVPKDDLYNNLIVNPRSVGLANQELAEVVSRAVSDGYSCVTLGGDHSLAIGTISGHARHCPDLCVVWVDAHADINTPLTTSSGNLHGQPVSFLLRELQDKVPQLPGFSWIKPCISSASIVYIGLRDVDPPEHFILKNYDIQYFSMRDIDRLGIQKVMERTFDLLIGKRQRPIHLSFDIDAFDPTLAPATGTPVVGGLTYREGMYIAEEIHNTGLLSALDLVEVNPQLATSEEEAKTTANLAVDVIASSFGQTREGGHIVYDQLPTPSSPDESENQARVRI
Description: in vitro enzyme assay to detect the production of urea directly proportional to the activity of Arginase II. Note: in the data most compounds retested in dose-response had high values. It counts as functional. To be noted: 33.3 µM.

The target of assay [7] is T3, Proteasome subunit beta (Trypanosoma cruzi) (UniProt O96673).
T3 sequence (whole entry): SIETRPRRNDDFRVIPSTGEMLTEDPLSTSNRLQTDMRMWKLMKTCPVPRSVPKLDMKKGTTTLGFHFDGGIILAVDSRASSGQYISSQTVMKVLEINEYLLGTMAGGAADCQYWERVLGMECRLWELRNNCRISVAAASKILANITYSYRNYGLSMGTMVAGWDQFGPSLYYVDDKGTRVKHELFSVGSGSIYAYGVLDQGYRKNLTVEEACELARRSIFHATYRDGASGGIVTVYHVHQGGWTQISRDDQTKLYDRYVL
Kind of assay: Trypanosoma cruzi proteasome chymotrypsin-like activity (TcProtChymo) assay. Note: in the data most compounds retested in dose-response had high values. Format: functional. To be noted: 9.37 µM.

The species named for assay [8] is Homo sapiens. Description: To identify inhibition of the IFN signalling (Jak-Stat) pathway via expression of an eGFP reporter gene under the control of an IFN-stimulated response element (ISRE) containing MxA promoter. Format: functional. The conditions noted are these: 30 µM. (A reporter such as luciferase makes a cellular process visible.)
For assay [9], the target named is T4, Tyrosyl-tRNA synthetase, putative (Trypanosoma cruzi (strain CL Brener)) (UniProt Q4DSP6).
T4 sequence (whole entry): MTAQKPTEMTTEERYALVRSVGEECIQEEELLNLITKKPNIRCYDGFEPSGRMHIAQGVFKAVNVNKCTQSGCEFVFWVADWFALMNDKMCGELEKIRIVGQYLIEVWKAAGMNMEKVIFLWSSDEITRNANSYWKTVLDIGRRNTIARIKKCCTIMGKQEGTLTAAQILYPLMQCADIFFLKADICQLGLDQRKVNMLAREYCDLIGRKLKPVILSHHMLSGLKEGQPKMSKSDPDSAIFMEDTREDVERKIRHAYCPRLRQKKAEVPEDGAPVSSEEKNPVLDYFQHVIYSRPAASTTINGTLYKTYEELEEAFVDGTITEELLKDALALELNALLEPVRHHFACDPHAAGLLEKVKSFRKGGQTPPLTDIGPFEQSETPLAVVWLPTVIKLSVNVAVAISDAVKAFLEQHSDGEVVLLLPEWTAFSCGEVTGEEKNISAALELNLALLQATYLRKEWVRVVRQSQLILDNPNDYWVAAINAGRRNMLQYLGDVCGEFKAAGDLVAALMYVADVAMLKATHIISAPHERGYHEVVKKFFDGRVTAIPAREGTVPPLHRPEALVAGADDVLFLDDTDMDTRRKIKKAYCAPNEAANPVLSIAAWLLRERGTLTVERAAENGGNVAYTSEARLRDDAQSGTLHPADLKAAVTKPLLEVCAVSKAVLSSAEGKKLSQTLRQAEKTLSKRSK
Kind of assay: Trypanosoma cruzi tyrosyl tRNA synthetase (TcYRS) _High Tyrosine SOP. Note: in the data most compounds retested in dose-response had high values. It counts as functional. The conditions noted are these: 30 µM.

Assay [10] concerns the target T4, Tyrosyl-tRNA synthetase, putative (Trypanosoma cruzi (strain CL Brener)). Description: Trypanosoma cruzi tyrosyl tRNA synthetase (TcYRS) SOP. It counts as functional. To be noted: 30 µM.
Assay [11] addresses Chromo domain-containing protein 1 (Saccharomyces cerevisiae (strain ATCC 204508 / S288c) (Baker's yeast)) (UniProt P32657). Description: ScCHD-1 Enzyme Inhibition Assay. Note: in the data most compounds retested in dose-response had high values. Format: functional. To be noted: 30 µM.

For some of these results: Potency and affinity values are given separately.

Chromo domain-containing protein 1 (Saccharomyces cerevisiae (strain ATCC 204508 / S288c) (Baker's yeast)), sequence (P32657 whole entry, the tested form may be a part): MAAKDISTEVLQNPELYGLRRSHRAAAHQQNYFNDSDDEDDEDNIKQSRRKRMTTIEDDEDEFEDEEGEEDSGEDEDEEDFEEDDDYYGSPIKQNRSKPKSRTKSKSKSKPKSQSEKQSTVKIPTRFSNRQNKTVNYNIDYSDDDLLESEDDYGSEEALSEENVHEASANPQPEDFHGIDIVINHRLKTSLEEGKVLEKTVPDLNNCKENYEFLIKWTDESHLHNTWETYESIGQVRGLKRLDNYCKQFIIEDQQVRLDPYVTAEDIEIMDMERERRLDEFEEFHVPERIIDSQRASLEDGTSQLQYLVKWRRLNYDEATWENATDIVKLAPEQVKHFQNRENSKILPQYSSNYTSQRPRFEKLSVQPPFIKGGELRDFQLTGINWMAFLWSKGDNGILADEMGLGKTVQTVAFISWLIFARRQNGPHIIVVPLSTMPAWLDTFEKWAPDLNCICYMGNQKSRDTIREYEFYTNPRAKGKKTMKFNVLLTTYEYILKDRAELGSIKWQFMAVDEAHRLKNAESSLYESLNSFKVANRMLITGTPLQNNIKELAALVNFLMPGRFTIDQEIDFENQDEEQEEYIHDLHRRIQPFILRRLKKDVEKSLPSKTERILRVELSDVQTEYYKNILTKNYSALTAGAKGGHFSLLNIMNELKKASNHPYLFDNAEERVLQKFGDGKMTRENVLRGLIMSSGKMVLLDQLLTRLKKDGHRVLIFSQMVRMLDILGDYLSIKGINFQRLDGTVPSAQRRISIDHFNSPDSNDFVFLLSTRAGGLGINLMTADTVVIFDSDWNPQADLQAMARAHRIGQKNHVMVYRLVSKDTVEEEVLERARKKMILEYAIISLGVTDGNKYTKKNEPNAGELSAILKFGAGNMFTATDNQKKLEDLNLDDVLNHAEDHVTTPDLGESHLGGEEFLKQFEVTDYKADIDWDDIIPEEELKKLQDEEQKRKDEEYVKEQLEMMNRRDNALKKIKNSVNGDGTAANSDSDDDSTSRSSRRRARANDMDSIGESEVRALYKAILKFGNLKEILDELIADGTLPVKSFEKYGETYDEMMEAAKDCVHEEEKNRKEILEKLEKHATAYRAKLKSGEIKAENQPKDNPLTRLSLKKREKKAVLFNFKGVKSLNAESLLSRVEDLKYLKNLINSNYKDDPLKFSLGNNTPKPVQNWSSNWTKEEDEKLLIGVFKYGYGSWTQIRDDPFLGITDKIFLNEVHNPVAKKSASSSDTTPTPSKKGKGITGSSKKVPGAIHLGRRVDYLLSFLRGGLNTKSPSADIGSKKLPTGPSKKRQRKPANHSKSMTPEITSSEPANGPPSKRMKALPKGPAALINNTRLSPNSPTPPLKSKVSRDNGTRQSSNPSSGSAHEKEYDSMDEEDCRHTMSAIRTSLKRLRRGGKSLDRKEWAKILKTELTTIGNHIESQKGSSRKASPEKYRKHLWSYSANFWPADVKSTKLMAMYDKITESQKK
Protein translocase subunit SecA (Escherichia coli (strain K12)), sequence (P10408 whole entry): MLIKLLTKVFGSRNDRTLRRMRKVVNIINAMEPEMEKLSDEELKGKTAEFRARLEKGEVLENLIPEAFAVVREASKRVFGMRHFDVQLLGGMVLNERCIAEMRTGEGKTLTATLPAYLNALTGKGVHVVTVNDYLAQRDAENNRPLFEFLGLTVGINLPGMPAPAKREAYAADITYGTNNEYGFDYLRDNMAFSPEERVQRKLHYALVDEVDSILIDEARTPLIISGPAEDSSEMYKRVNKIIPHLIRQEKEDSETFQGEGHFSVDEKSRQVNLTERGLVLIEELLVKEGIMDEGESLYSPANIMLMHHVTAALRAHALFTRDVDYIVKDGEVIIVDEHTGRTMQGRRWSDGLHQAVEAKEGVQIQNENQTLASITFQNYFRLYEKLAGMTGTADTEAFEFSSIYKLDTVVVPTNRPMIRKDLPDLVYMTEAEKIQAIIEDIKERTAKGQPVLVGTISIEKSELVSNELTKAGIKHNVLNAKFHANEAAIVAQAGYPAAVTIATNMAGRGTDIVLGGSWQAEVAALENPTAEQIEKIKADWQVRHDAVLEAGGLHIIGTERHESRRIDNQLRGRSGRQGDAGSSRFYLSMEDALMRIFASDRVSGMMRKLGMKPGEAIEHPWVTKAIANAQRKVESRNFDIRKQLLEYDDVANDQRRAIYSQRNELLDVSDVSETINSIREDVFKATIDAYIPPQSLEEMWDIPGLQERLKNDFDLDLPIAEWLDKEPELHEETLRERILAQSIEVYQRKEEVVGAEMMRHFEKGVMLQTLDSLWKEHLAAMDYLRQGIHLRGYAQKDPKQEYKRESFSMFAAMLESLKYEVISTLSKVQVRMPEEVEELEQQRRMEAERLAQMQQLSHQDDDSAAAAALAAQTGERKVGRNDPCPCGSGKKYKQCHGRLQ

As for `COc1cc(C)nc(N2CCN(Cc3nccn3C)CC2)n1`, the Percent Effect is -2.16% in assay [1]; 9.72% in assay [2]; 3.08% in assay [3]; -2.82% in [4]; -0.875% in [5]; 1.32% in assay [6]. Moreover, the Percent Effect was 10.3% in [7]; 0.819% in assay [8]; 2.1% in [9]; 2.56% in assay [10]; -3.1% in assay [11].

Consider `c1ccc(OCCCNCCn2cccn2)cc1`, for which the Percent Effect in [1] is -4.38%; in [2], 1.27%; in assay [3] it was -0.45%; in assay [4], 4.63%; in assay [5], 4%; in assay [6], -2.8%. Also, the Percent Effect in assay [7] is 3.94%; in assay [8], -1.21%; in assay [9], 5.21%; in assay [10], 10.1%; in assay [11] it was -18.9%.

Take `Cc1cncc(C(=O)N2CCCC(C(=O)CCc3ccccc3)C2)c1` (stereo not drawn): the Percent Effect was 3.06% in assay [1]; 2.74% in assay [2]; 1.42% in assay [3]; 1.76% in assay [4]; -5.88% in assay [5]; 4.54% in assay [6]. Moreover, the Percent Effect in assay [7] was 19.2%; in [8], 14.7%; in assay [9] it was 4.3%; in [10] it was 15%; in assay [11], -12.2%.

For `CS(=O)(=O)N1CCOCC2(CCN(C(=O)c3cccnc3)CC2)C1`, the Percent Effect in assay [1] is 0.0699%; in [2], 2.74%; in assay [3], 2.01%; in assay [4] it was -0.0941%; in assay [5], 2.78%; in [6] it was 4.79%. The Percent Effect in assay [7] is 9.33%; in assay [8], -18.8%; in assay [9], 0%; in [10], 3.7%; in [11] it was -3.11%.

As for `COCCC(=O)N1CCC2(COCc3cnc(N4CCOCC4)nc32)C1` (stereo not drawn), the Percent Effect in [1] is -4.87%; in [2], 10.7%; in assay [3], 18.4%; in assay [4], -1.98%; in assay [5] it was -5.51%; in assay [6], 2.1%. The Percent Effect in assay [7] is 8.02%; in assay [8] it was 11.9%; in assay [9], 0%; in [10], 6.41%; in assay [11] it was -0.906%.

For the molecule `O=C([C@H]1COC[C@H]2CN(C3CCCC3)C[C@H]21)N1CCCCO1`, the Percent Effect in [1] is -1.86%; in assay [2] it was 0%; in [3], 2.27%; in assay [4], 5.11%; in assay [5], -0.579%; in [6], -51.4%. For the same molecule, the Percent Effect in [7] is 2.39%; in [8], -22.5%; in assay [9] it was 0%; in assay [10], -5%; in assay [11] it was -3.46%.

Turning to `CC(C)Oc1ccc(CNC(=O)CC(F)(F)F)cc1F`, the Percent Effect in assay [1] was -5.61%; in assay [2] it was 10.5%; in assay [3], -1.12%; in assay [4], 6.95%; in [5], -2.52%; in assay [6], 1.08%. For the same molecule, the Percent Effect in [7] was 1.78%; in assay [8], -11.2%; in assay [9] it was 4.43%; in [10] it was 11.1%; in assay [11], -4.45%.

Consider `N#Cc1cccc(S(=O)(=O)NC(=O)COC2CCCC2)c1`, for which the Percent Effect in [1] is -0.529%; in [2], 26%; in assay [3], -4.75%; in [4], -1.76%; in assay [5], 1.31%; in assay [6], 1.07%. Moreover, the Percent Effect in assay [7] was 11.3%; in assay [8], 0.622%; in [9], 7.77%; in assay [10], 21.9%; in assay [11], -7.26%.
